pPAFAH FP inh – inhibitors of human plasma PAF acetylhydrolase (pPAFAH); Q13093; recombinant pPAFAH, FP-rhodamine probe fluorescence polarization; inhibition, % at 3.39 µM; actives 1.5% (n = 330,000); AID 463082;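 active means inhibition above the mean inhibition across the screen plus 3 SD, cut at about 25% in these data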;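 further: inhibitors block binding of the rhodamine activity-based probe so polarization drops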
PAFAH1B3 inh – inhibitors of human PAFAH1B3. actives 0.28% (n = 340,000). recombinant PAFAH1B3, FP-rhodamine probe, fluorescence polarization. inhibition, % at 3.39 µM. Q15102;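 active means inhibition above the screen-wide average of all tested compounds plus 3 SD, cut at about 25% in these data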
PAFAH1B2 inh – inhibitors of human PAFAH1B2; P68402; recombinant PAFAH1B2, FP-rhodamine activity probe, fluorescence polarization; inhibition, % at 3.39 µM; actives 1.2% (n = 340,000); AID 492953;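 active means inhibition above the mean of all tested compounds plus 3 SD, cut at about 24% in these data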
Target sequence (P68402 whole entry, looked up): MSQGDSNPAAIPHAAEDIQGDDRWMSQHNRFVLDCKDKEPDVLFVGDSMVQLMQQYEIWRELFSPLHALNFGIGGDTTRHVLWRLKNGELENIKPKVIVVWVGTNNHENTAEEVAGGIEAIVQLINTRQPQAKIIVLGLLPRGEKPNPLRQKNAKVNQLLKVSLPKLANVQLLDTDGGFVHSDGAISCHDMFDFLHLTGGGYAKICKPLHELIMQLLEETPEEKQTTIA
PAFAH2 FP inh – inhibitors of human PAFAH2. recombinant PAFAH2, FP-rhodamine activity probe, fluorescence polarization. inhibition, % at 3.39 µM. actives 0.99% (n = 340,000);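 active means inhibition above the mean over all tested compounds plus 3 SD, cut at about 30% in these data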;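 further: inhibitors block probe labeling of enzyme so polarization drops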
Fam108B counter – blocks mouse Fam108B hydrolase in RBBP9 counter-screen; recombinant Fam108B, FP-Rh probe fluorescence polarization; actives 0.33% (n = 300,000); AID 1947; inhibition, % at 9.51 µM;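 active means inhibition above the screen mean inhibition plus 3 SD, computed separately per campaign, cut at about 18% in these data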;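 further: inhibitors lower polarization as less probe binds the enzyme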
PME-1 inh – blocks human protein phosphatase methylesterase 1; Q9Y570; recombinant PME-1, FP-Rh probe fluorescence polarization; inhibition, % at 5.9 µM; actives 0.53% (n = 320,000);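 active means inhibition above the campaign mean of all compounds plus 3 SD, cut at about 26% in these data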;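 further: competitive labeling of PME-1 active site by serine hydrolase directed probe; inhibitors block probe labeling so polarization falls and inhibition rises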
Target sequence (Q9Y570 whole entry, looked up): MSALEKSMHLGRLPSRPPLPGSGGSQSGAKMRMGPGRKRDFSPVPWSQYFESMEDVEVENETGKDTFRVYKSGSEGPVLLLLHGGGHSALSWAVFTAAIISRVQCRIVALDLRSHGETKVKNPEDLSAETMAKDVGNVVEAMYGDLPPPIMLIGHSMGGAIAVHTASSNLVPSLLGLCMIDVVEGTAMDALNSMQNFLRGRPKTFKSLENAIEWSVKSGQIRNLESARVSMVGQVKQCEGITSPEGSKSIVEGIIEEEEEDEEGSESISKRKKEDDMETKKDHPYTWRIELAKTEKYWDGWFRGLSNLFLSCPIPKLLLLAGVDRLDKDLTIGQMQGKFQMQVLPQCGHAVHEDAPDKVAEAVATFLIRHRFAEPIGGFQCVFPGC
A number is an active result; - = inactive; . = no result shown. Only some compounds are listed: those with a hit (about 2.9% of all), similar ones and a draw of the others.

SMILES	pPAFAH FP inh	PAFAH1B3 inh	PAFAH1B2 inh	PAFAH2 FP inh	Fam108B counter	PME-1 inh
O=C1CC(=O)N(c2cccc(C(F)(F)F)c2)C(=O)N1	-	-	-	-	-	-
COc1cccc(N2C(=O)NC(=O)/C(=C/c3ccc([N+](=O)[O-])s3)C2=O)c1	33	46	33	49	-	-
Cc1ccc(S(=O)(=O)NP(=O)(Oc2ccccc2)Oc2ccccc2)cc1	-	-	46	-	-	-
O=C1NC(=O)N(CCc2ccc(F)cc2)C(=O)/C1=C/c1cccs1	-	-	-	-	-	-
CC1CC(OP(O)(=S)c2ccc(N(C)C)cc2NC(=O)c2cccs2)CC(C)(C)C1 (stereo not given)	-	-	40	-	-	-
O=P(NS(=O)(=O)c1ccc(Cl)cc1)(Oc1ccccc1)Oc1ccccc1	-	-	84	-	-	-
O=C1NC(=O)N(CCc2ccc(F)cc2)C(=O)/C1=C/c1ccco1	29	-	-	-	-	-
Cc1cc(C)cc(N2C(=O)/C(=C\c3ccc(N4CCN(C)CC4)o3)C(=O)NC2=S)c1	-	.	.	.	-	-
O=C(c1ccc(Cl)cc1)N1CCC2(CC1)OCCO2	-	-	-	-	-	-
COc1cc2c(cc1OC)-c1c3c(cc4c1[C@@H](C2)N(C)CC4)OCO3	-	-	-	-	-	-
CN(C)c1ccc(C(=O)N/N=C/C23CC[C@@H](O)CC2(O)CC[C@@H]2[C@@H]3CCC3(C)C(C4=CC(=O)OC4)CCC23O)cc1 (stereo not given in full)	-	-	-	-	-	-
CCOP(=O)(C#CC(C)(C)C)C(C)(O)c1ccccc1 (stereo not given)	-	-	-	-	-	-
CC(C)(C#CC(=O)O)OOC(c1ccccc1)(c1ccccc1)c1ccccc1	31	-	-	-	-	-
Cc1ccc2c(c1)cc1c(=O)n(CC(=O)N3CCC4(CC3)OCCO4)nc(C)n12	26	-	-	-	-	-
CC(=O)Nc1ccc(OC(=O)N2CCCCC2)cc1	-	-	-	-	-	-
FC(F)(F)c1cccc(-n2nnnc2C2(N3CCOCC3)CCCCC2)c1	-	-	31	-	-	-
Cc1cc(C)c(Cn2c(C(=O)O)c(C=O)c3ccccc32)c(C)c1	-	-	-	-	-	-
COc1ccc(NC(=O)CN2CC=C(c3ccccc3)CC2)cc1S(=O)(=O)N1CCOCC1	-	-	-	-	-	-
NCCc1cc(O)c(O)cc1O	.	88	55	72	.	.
O=C(CN1CC=C(c2ccccc2)CC1)Nc1cc(Cl)ccc1Cl	-	-	-	-	-	-
CC(C)[N+](C)(CCC(C(N)=O)(c1ccccc1)c1ccccc1)C(C)C	-	-	-	-	-	-
O=C(CF)NC(Nc1cccc2cccnc12)C(Cl)(Cl)Cl (stereo not given)	-	-	-	-	-	36
CCCC(C)n1[nH]c(=O)c2c1NC(=O)CSC2c1ccc(OC)cc1 (stereo not given)	28	-	-	-	-	-
ClC(Cl)=C(c1ccc(Cl)cc1)c1ccc(Cl)cc1	-	-	25	-	-	-
O=P(NS(=O)(=O)c1ccc(Br)cc1)(Oc1ccccc1)Oc1ccccc1	-	-	78	-	-	-
SMILES	pPAFAH FP inh	PAFAH1B3 inh	PAFAH1B2 inh	PAFAH2 FP inh	Fam108B counter	PME-1 inh
COc1cc2c(cc1O)C[C@H]1NCCc3cc4c(c-2c31)OCO4	25	-	-	-	-	-
O=P(NS(=O)(=O)c1ccccc1)(Oc1ccccc1)Oc1ccccc1	-	-	-	-	-	-
CC(C)C(=O)c1cn(Cc2ccccc2C#N)c2ccccc12	-	-	-	-	-	39
CC(NCc1ccccc1C(F)(F)F)C(O)c1ccccc1 (stereo not given)	-	-	-	-	-	-
CCCC(=O)C1C(=O)NC(=O)NC1=O	-	-	-	-	-	-
Cc1ccc(/C=C2/C(=O)NC(=O)N(CCc3ccc(F)cc3)C2=O)o1	-	-	-	-	-	-
Cc1cc(=O)[nH]c(SCc2nc3ccccc3c(=O)n2-c2ccccc2C)n1	-	-	-	-	-	-
CC1CCC(C)(NS(=O)(=O)OCC(Cl)(Cl)Cl)CC1 (stereo not given)	33	-	45	-	-	-
O=[N+]([O-])c1cc(S(=O)(=O)c2ccc(O)c([N+](=O)[O-])c2)ccc1O	28	29	-	39	-	-
O=C(c1ccc(N2CCCCC2)c([N+](=O)[O-])c1)N1CCC2(CC1)OCCO2	34	-	-	-	-	-
COC(=O)C1=C(c2ccc(F)cc2F)C[C@@H]2CC[C@H]1N2C(=O)NC1Cc2ccccc2C1	-	-	-	-	.	-
CCc1nn(CC(=O)N2CCC3(CC2)OCCO3)c(=O)c2cccn12	-	-	-	-	-	-
O=C(CN1CC=C(c2ccccc2)CC1)Nc1c(Cl)cccc1Cl	-	-	-	-	-	36
O=C(Oc1ccc([N+](=O)[O-])cc1)N1CCC(N2CCCCC2)CC1	34	-	-	-	-	-
Cc1ccc(S(=O)(=O)N2CCCCC2)cc1NC(=O)CN1CC=C(c2ccccc2)CC1	-	-	-	-	-	75
CCOC(=O)c1c(-n2c(C)cc(/C=C3/C(=O)NC(=O)N(CC)C3=O)c2C)sc2c1CCCC2	-	-	-	-	-	-
CCCOc1ccccc1C1SCC(=O)Nc2c1c(=O)[nH]n2C(C)CCC (stereo not given)	-	-	-	-	-	-
O=C1NC(=O)N(Cc2ccc(F)cc2)C(=O)/C1=C\c1ccc(N2CCCC2)cc1	26	-	-	-	-	-
CCOCCCn1c(N)c(C(=O)Nc2sc3c(c2C(=O)OC)CCCC3)c2nc3ccccc3nc21	-	52	31	35	-	-
COc1ccc(CN2C(=O)NC(=O)/C(=C/c3ccc([N+](=O)[O-])s3)C2=O)cc1	31	46	33	63	-	-
COC(=O)C1=C(c2ccc(F)cc2OCc2ccccc2)C[C@@H]2CC[C@H]1N2C(=O)NCc1ccccc1Cl	-	-	-	-	.	-
O=[N+]([O-])c1ccc(C(=Nc2ccccc2)N2CC2)cc1	.	-	-	-	.	.
NP(=O)(OCC(F)(F)F)Oc1ccc(Cl)cc1 (stereo not given)	-	-	-	-	-	28
CN(C)P1(N(C)C)=Nc2c(c(N)nn2C)C(c2ccccc2)=N1	-	-	-	-	-	-
CCOc1ccc(C(C)=O)cc1Cn1ccsc1=N	.	-	-	-	.	.
Cc1ccc(C)c(NP(=O)(Oc2ccccc2)Oc2ccccc2)c1	-	-	-	-	-	-
O=C1NC(=O)N(Cc2ccc(F)cc2)C(=O)/C1=C\c1ccc([N+](=O)[O-])s1	26	-	34	56	-	-
CCOC(=O)c1c(-n2c(C)cc(C=C3C(=O)NC(=S)NC3=O)c2C)sc2c1CCCC2	25	-	-	-	-	-
c1ccc(CCNCc2cccnc2)cc1	-	-	-	-	-	-

Bioassay records from PubChem BioAssay.
